Measurements published in PubChem BioAssay AID1159580 (chemical genetic matrix, 2015).
Among all 5,500 compounds or so, about 2,000 (36%) were called active. Another 18% or so got no clear call; they are omitted. No stated cut-off is given here; in the data, active means normalized growth mostly below about 0.91 (no sharp cut-off); inconclusive means no clear call, values can overlap the other calls; inactive means mostly above about 0.92. Some of the results follow.

Assay: chemical genetic growth profiling, strain panel (AID 1159580);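 further: tested at 20 µM; growth read once vehicle control cultures reached saturation at 30 °C; 1 = growth at the plate median or of vehicle wells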
Conditions: growth OD

Measured: normalized growth

CC(=O)O[C@@H]1CC2C(C)(C)[C@H](O)C=C[C@]2(C)C2CC[C@]3(C)C(=CC(=O)O[C@H]3c3ccoc3)[C@@]21C (stereo partly specified)
inactive: S. cerevisiae deletion strains, locus YAL021C, strain ccr4, stronger effect = lower value 0.971 | S. cerevisiae deletion strains, locus YAL026C, strain drs2, stronger effect = lower value 0.983 | S. cerevisiae deletion strains, locus YAL030W, strain snc1, stronger effect = lower value 0.974 | S. cerevisiae deletion strains, locus YBL061C, strain skt5, stronger effect = lower value 0.987 | S. cerevisiae deletion strains, locus YBR009C, strain hhf1, stronger effect = lower value 0.984 | S. cerevisiae deletion strains, locus YBR021W, strain FUR4, stronger effect = lower value 0.987 | S. cerevisiae deletion strains, locus YBR023C, strain chs3, stronger effect = lower value 0.993 | S. cerevisiae deletion strains, locus YBR171W, strain sec66, stronger effect = lower value 0.988 | S. cerevisiae deletion strains, locus YBR229C, strain ROT2, stronger effect = lower value 0.996 | S. cerevisiae deletion strains, locus YBR231C, strain swc5, stronger effect = lower value 0.99 | S. cerevisiae deletion strains, locus YBR279W, strain paf1, stronger effect = lower value 0.99 | S. cerevisiae deletion strains, locus YCL011C, strain gbp2, stronger effect = lower value 0.996 | S. cerevisiae deletion strains, locus YCL016C, strain dcc1, stronger effect = lower value 0.995 | S. cerevisiae deletion strains, locus YCL029C, strain bik1, stronger effect = lower value 1.01 | S. cerevisiae deletion strains, locus YCL061C, strain MRC1, stronger effect = lower value 1 | S. cerevisiae deletion strains, locus YCL069W, strain vba3, stronger effect = lower value 0.994 | S. cerevisiae deletion strains, locus YCR088W, strain abp1, stronger effect = lower value 0.983 | S. cerevisiae deletion strains, locus YDL005C, strain med2, stronger effect = lower value 0.967 | S. cerevisiae deletion strains, locus YDL035C, strain GPR1, stronger effect = lower value 1.03 | S. cerevisiae deletion strains, locus YDL040C, strain nat1, stronger effect = lower value 0.983 | S. cerevisiae deletion strains, locus YDL074C, strain BRE1, stronger effect = lower value 0.999 | S. cerevisiae deletion strains, locus YDL101C, strain DUN1, stronger effect = lower value 1.01 | S. cerevisiae deletion strains, locus YDL185W, strain tfp1, stronger effect = lower value 1.01 | S. cerevisiae deletion strains, locus YDL192W, strain arf1, stronger effect = lower value 1.01 | S. cerevisiae deletion strains, locus YDR001C, strain nth1, stronger effect = lower value 0.976 | S. cerevisiae deletion strains, locus YDR069C, strain doa4, stronger effect = lower value 0.978 | S. cerevisiae deletion strains, locus YDR101C, strain arx1, stronger effect = lower value 1.02 | S. cerevisiae deletion strains, locus YDR137W, strain rgp1, stronger effect = lower value 0.956 | S. cerevisiae deletion strains, locus YDR159W, strain sac3, stronger effect = lower value 0.962 | S. cerevisiae deletion strains, locus YDR162C, strain NBP2, stronger effect = lower value 1.02 | S. cerevisiae deletion strains, locus YDR195W, strain ref2 0.969 | S. cerevisiae deletion strains, locus YDR297W, strain sur2, stronger effect = lower value 0.973 | S. cerevisiae deletion strains, locus YDR318W, strain mcm21, stronger effect = lower value 1 | S. cerevisiae deletion strains, locus YDR334W, strain swr1, stronger effect = lower value 0.972 | S. cerevisiae deletion strains, locus YDR335W, strain msn5, stronger effect = lower value 0.975 | S. cerevisiae deletion strains, locus YDR388W, stronger effect = lower value 1 | S. cerevisiae deletion strains, locus YDR392W, strain spt3, stronger effect = lower value 0.989 | S. cerevisiae deletion strains, locus YDR502C, strain sam2, stronger effect = lower value 1.01 | S. cerevisiae deletion strains, locus YEL003W, strain gim4, stronger effect = lower value 0.985 | S. cerevisiae deletion strains, locus YEL037C, strain rad23, stronger effect = lower value 0.984 | S. cerevisiae deletion strains, locus YEL061C, strain CIN8 (second series), stronger effect = lower value 0.988 | S. cerevisiae deletion strains, locus YEL061C, strain CIN8, stronger effect = lower value 1 | S. cerevisiae deletion strains, locus YER015W, strain faa2, stronger effect = lower value 0.991 | S. cerevisiae deletion strains, locus YER016W, strain bim1, stronger effect = lower value 0.993 | S. cerevisiae deletion strains, locus YER110C, stronger effect = lower value 0.996 | S. cerevisiae deletion strains, locus YER111C, strain swi4, stronger effect = lower value 0.975 | S. cerevisiae deletion strains, locus YER155C, strain BEM2 (second series), stronger effect = lower value 0.985 | S. cerevisiae deletion strains, locus YER155C, strain BEM2, stronger effect = lower value 0.997 | S. cerevisiae deletion strains, locus YER167W, strain BCK2, stronger effect = lower value 1.01 | S. cerevisiae deletion strains, locus YFR010W, strain ubp6, stronger effect = lower value 0.97 | S. cerevisiae deletion strains, locus YGL078C, strain dbp3, stronger effect = lower value 1 | S. cerevisiae deletion strains, locus YGL086W, strain mad1, stronger effect = lower value 0.993 | S. cerevisiae deletion strains, locus YGL167C, strain pmr1, stronger effect = lower value 0.987 | S. cerevisiae deletion strains, locus YGL173C, strain kem1, stronger effect = lower value 0.977 | S. cerevisiae deletion strains, locus YGL227W, strain vid30, stronger effect = lower value 0.989 | S. cerevisiae deletion strains, locus YGL240W, strain doc1, stronger effect = lower value 0.993 | S. cerevisiae deletion strains, locus YGL248W, strain PDE1, stronger effect = lower value 1.01 | S. cerevisiae deletion strains, locus YGL253W, strain hxk2, stronger effect = lower value 0.985 | S. cerevisiae deletion strains, locus YGR135W, strain pre9, stronger effect = lower value 1 | S. cerevisiae deletion strains, locus YGR229C, strain SMI1, stronger effect = lower value 1.04 | S. cerevisiae deletion strains, locus YGR252W, strain gcn5, stronger effect = lower value 0.97 | S. cerevisiae deletion strains, locus YHR013C, strain ard1, stronger effect = lower value 0.98 | S. cerevisiae deletion strains, locus YHR027C, strain rpn1, stronger effect = lower value 0.994 | S. cerevisiae deletion strains, locus YHR030C, strain SLT2, stronger effect = lower value 1.01 | S. cerevisiae deletion strains, locus YHR079C, strain IRE1 (second series), stronger effect = lower value 1 | S. cerevisiae deletion strains, locus YHR094C, strain hxt1, stronger effect = lower value 1 | S. cerevisiae deletion strains, locus YHR129C, strain ARP1, stronger effect = lower value 1.01 | S. cerevisiae deletion strains, locus YHR142W, strain chs7, stronger effect = lower value 0.993 | S. cerevisiae deletion strains, locus YHR200W, strain rpn10, stronger effect = lower value 1 | S. cerevisiae deletion strains, locus YIL066C, strain RNR3, stronger effect = lower value 1 | S. cerevisiae deletion strains, locus YIL073C, strain SPO22, stronger effect = lower value 1.01 | S. cerevisiae deletion strains, locus YIL125W, strain kgd1, stronger effect = lower value 0.99 | S. cerevisiae deletion strains, locus YIR030C, strain dcg1, stronger effect = lower value 0.997 | S. cerevisiae deletion strains, locus YJL092W, strain hpr5, stronger effect = lower value 0.984 | S. cerevisiae deletion strains, locus YJL095W, strain BCK1 (second series), stronger effect = lower value 0.981 | S. cerevisiae deletion strains, locus YJL095W, strain BCK1, stronger effect = lower value 1.02 | S. cerevisiae deletion strains, locus YJL115W, strain asf1, stronger effect = lower value 0.964 | S. cerevisiae deletion strains, locus YJL129C, strain trk1, stronger effect = lower value 0.988 | S. cerevisiae deletion strains, locus YJL134W, strain LCB3, stronger effect = lower value 1.01 | S. cerevisiae deletion strains, locus YJL154C, strain vps35, stronger effect = lower value 0.981 | S. cerevisiae deletion strains, locus YJL164C, strain tpk1, stronger effect = lower value 0.991 | S. cerevisiae deletion strains, locus YJL166W, strain qcr8, stronger effect = lower value 0.993 | S. cerevisiae deletion strains, locus YJL168C, strain set2, stronger effect = lower value 0.99 | S. cerevisiae deletion strains, locus YJL187C, strain SWE1 (second series), stronger effect = lower value 1.01 | S. cerevisiae deletion strains, locus YJL187C, strain SWE1, stronger effect = lower value 0.986 | S. cerevisiae deletion strains, locus YKL009W, strain mrt4, stronger effect = lower value 0.993 | S. cerevisiae deletion strains, locus YKL068W, stronger effect = lower value 1.01 | S. cerevisiae deletion strains, locus YKL085W, strain MDH1 (second series), stronger effect = lower value 0.997 | S. cerevisiae deletion strains, locus YKL085W, strain MDH1, stronger effect = lower value 0.997 | S. cerevisiae deletion strains, locus YKL160W, strain elf1, stronger effect = lower value 0.992 | S. cerevisiae deletion strains, locus YKL190W, strain CNB1, stronger effect = lower value 1.01 | S. cerevisiae deletion strains, locus YKR001C, strain vps1, stronger effect = lower value 1 | S. cerevisiae deletion strains, locus YKR026C, strain gcn3, stronger effect = lower value 0.99 | S. cerevisiae deletion strains, locus YKR091W, strain srl3, stronger effect = lower value 0.99 | S. cerevisiae deletion strains, locus YLL001W, strain dnm1, stronger effect = lower value 0.983 | S. cerevisiae deletion strains, locus YLL026W, stronger effect = lower value 0.987 | S. cerevisiae deletion strains, locus YLL041C, strain sdh2, stronger effect = lower value 0.985 | S. cerevisiae deletion strains, locus YLR027C, strain aat2, stronger effect = lower value 0.979 | S. cerevisiae deletion strains, locus YLR039C, strain RIC1, stronger effect = lower value 1.07 | S. cerevisiae deletion strains, locus YLR058C, strain SHM2, stronger effect = lower value 1 | S. cerevisiae deletion strains, locus YLR102C, strain apc9, stronger effect = lower value 0.998 | S. cerevisiae deletion strains, locus YLR221C, strain rsa3, stronger effect = lower value 0.993 | S. cerevisiae deletion strains, locus YLR258W, strain gsy2, stronger effect = lower value 0.998 | S. cerevisiae deletion strains, locus YLR262C, strain YPT6 (second series), stronger effect = lower value 0.978 | S. cerevisiae deletion strains, locus YLR268W, strain sec22, stronger effect = lower value 0.997 | S. cerevisiae deletion strains, locus YLR320W, strain mms22, stronger effect = lower value 0.991 | S. cerevisiae deletion strains, locus YLR342W, strain FKS1 (second series), stronger effect = lower value 1.01 | S. cerevisiae deletion strains, locus YLR342W, strain FKS1, stronger effect = lower value 0.991 | S. cerevisiae deletion strains, locus YLR357W, strain rsc2, stronger effect = lower value 0.947 | S. cerevisiae deletion strains, locus YLR370C, strain arc18, stronger effect = lower value 0.992 | S. cerevisiae deletion strains, locus YLR371W, strain rom2, stronger effect = lower value 1 | S. cerevisiae deletion strains, locus YLR384C, strain iki3, stronger effect = lower value 1 | S. cerevisiae deletion strains, locus YLR418C, strain cdc73, stronger effect = lower value 0.98 | S. cerevisiae deletion strains, locus YML016C, strain PPZ1, stronger effect = lower value 1 | S. cerevisiae deletion strains, locus YML032C, strain rad52, stronger effect = lower value 0.991 | S. cerevisiae deletion strains, locus YML120C, strain ndi1, stronger effect = lower value 0.994 | S. cerevisiae deletion strains, locus YML124C, strain tub3, stronger effect = lower value 1 | S. cerevisiae deletion strains, locus YMR058W, strain fet3, stronger effect = lower value 0.974 | S. cerevisiae deletion strains, locus YMR078C, strain ctf18, stronger effect = lower value 0.992 | S. cerevisiae deletion strains, locus YMR125W, strain sto1, stronger effect = lower value 0.978 | S. cerevisiae deletion strains, locus YMR129W, stronger effect = lower value 0.999 | S. cerevisiae deletion strains, locus YMR205C, strain PFK2, stronger effect = lower value 0.98 | S. cerevisiae deletion strains, locus YMR223W, strain ubp8, stronger effect = lower value 1 | S. cerevisiae deletion strains, locus YMR231W, strain pep5, stronger effect = lower value 0.967 | S. cerevisiae deletion strains, locus YMR307W, strain GAS1, stronger effect = lower value 0.99 | S. cerevisiae deletion strains, locus YNL067W, strain RPL9B, stronger effect = lower value 1.02 | S. cerevisiae deletion strains, locus YNL071W, strain lat1, stronger effect = lower value 0.991 | S. cerevisiae deletion strains, locus YNL128W, strain TEP1, stronger effect = lower value 1.02 | S. cerevisiae deletion strains, locus YNL209W, strain ssb2, stronger effect = lower value 0.998 | S. cerevisiae deletion strains, locus YNL233W, strain BNI4, stronger effect = lower value 1.02 | S. cerevisiae deletion strains, locus YNL248C, strain rpa49, stronger effect = lower value 0.966 | S. cerevisiae deletion strains, locus YNL250W, strain rad50, stronger effect = lower value 0.996 | S. cerevisiae deletion strains, locus YNL271C, strain bni1, stronger effect = lower value 1 | S. cerevisiae deletion strains, locus YNL298W, strain CLA4, stronger effect = lower value 1.01 | S. cerevisiae deletion strains, locus YNL307C, strain MCK1, stronger effect = lower value 0.995 | S. cerevisiae deletion strains, locus YNL322C, strain KRE1 (second series), stronger effect = lower value 1 | S. cerevisiae deletion strains, locus YNL322C, strain KRE1, stronger effect = lower value 1.01 | S. cerevisiae deletion strains, locus YNR049C, strain mso1, stronger effect = lower value 0.987 | S. cerevisiae deletion strains, locus YNR052C, strain pop2, stronger effect = lower value 0.995 | S. cerevisiae deletion strains, locus YOL012C, strain htz1 1.25 | S. cerevisiae deletion strains, locus YOL147C, strain pex11, stronger effect = lower value 0.996 | S. cerevisiae deletion strains, locus YOR001W, strain rrp6, stronger effect = lower value 0.984 | S. cerevisiae deletion strains, locus YOR061W, strain CKA2, stronger effect = lower value 0.997 | S. cerevisiae deletion strains, locus YOR069W, strain VPS5, stronger effect = lower value 1 | S. cerevisiae deletion strains, locus YOR070C, strain gyp1, stronger effect = lower value 1.01 | S. cerevisiae deletion strains, locus YOR080W, strain dia2, stronger effect = lower value 0.995 | S. cerevisiae deletion strains, locus YOR083W, strain WHI5, stronger effect = lower value 0.994 | S. cerevisiae deletion strains, locus YOR106W, strain vam3, stronger effect = lower value 0.99 | S. cerevisiae deletion strains, locus YOR136W, strain idh2, stronger effect = lower value 1 | S. cerevisiae deletion strains, locus YOR144C, strain elg1, stronger effect = lower value 0.999 | S. cerevisiae deletion strains, locus YOR184W, strain ser1, stronger effect = lower value 1.01 | S. cerevisiae deletion strains, locus YOR265W, strain rbl2, stronger effect = lower value 0.979 | S. cerevisiae deletion strains, locus YOR270C, strain vph1, stronger effect = lower value 0.914 | S. cerevisiae deletion strains, locus YOR290C, strain snf2, stronger effect = lower value 1 | S. cerevisiae deletion strains, locus YOR316C, strain cot1, stronger effect = lower value 0.999 | S. cerevisiae deletion strains, locus YPL051W, strain arl3, stronger effect = lower value 0.995 | S. cerevisiae deletion strains, locus YPL078C, strain atp4, stronger effect = lower value 0.989 | S. cerevisiae deletion strains, locus YPL106C, strain sse1, stronger effect = lower value 0.998 | S. cerevisiae deletion strains, locus YPL240C, strain hsp82, stronger effect = lower value 0.995 | S. cerevisiae deletion strains, locus YPL241C, strain CIN2, stronger effect = lower value 1.01 | S. cerevisiae deletion strains, locus YPR119W, strain clb2, stronger effect = lower value 0.994 | S. cerevisiae deletion strains, locus YPR141C, strain kar3, stronger effect = lower value 0.993 | S. cerevisiae deletion strains, locus YPR163C, strain tif3, stronger effect = lower value 0.994 | S. cerevisiae deletion strains, locus YPR167C, strain met16, stronger effect = lower value 0.996 | S. cerevisiae deletion strains, strain wtn01, stronger effect = lower value 1 | S. cerevisiae strains, strain wild type, stronger effect = lower value 1.02
